# “And” between values parts separate entries of the source, which are not always exact repeats. Equal values may be shown once. Inconclusive results are not listed. Where a call stands in place of a potency, no number is given. More than one record can exist for a structure, and the calls need not agree. The source made the active and inactive calls. Unless noted, calls come from the whole dose curve; as a rule, active = well fitted curve in the direction sought with a large enough effect; inconclusive = small, poorly fitted or top-dose-only effect, or another doubt; inactive = no such curve, though single readings can be large; an effect the other way counts as inactive or inconclusive.
# Experiments:
# [1] = molecular target: Guanine nucleotide-binding protein G(i) subunit alpha-1 (Homo sapiens) (UniProt P63096); assay: qHTS Assay for Inhibitors of RGS12 GoLoco Motif Activity (Green Fluorophore) (AID 879); conditions: Galphai1/FITC-RGS12 GoLoco peptide, fluorescence polarization; series mostly up to 57.1 µM;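 note: negative values mean loss of peptide binding seen as reduced polarization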
# Method in brief: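 Fluorescence polarization assay: 50 nM Gαi1 with 10 nM FITC-labeled RGS12 GoLoco peptide in 10 mM Tris pH 7.5, 150 mM NaCl, 0.1 mM GDP, 0.05% NP40, 10 min at room temperature with compound.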
# [2] = molecular target: Cytochrome P450 2D6 (Homo sapiens) (UniProt P10635); assay: qHTS Assay for Inhibitors and Substrates of Cytochrome P450 2D6 (AID 891); conditions: recombinant CYP2D6, luciferin-ME EGE luminescence; series mostly up to 57.1 µM; note: nearly all actives have a fitted effect of over 60% in size; note: potency is the fitted concentration of half-maximal effect
# Method in brief: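 Human CYP2D6 (5 nM) with 30 uM Luciferin-ME EGE (at Km) in 100 mM KPO4, compound preincubated 10 min, then NADPH regeneration system for 60 min at room temperature. Luciferin read by luminescence; normalized to 1.43 uM quinidine.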
# [3] = qHTS Assay for Identification of Small Molecule Antagonists for NFkB Signaling Pathway (AID 895; active = well fitted inhibition curve with a large enough effect in the signal ratio, with a control signal flat, not every such curve was filed as active; the % refers to the signal ratio; note: potency is the fitted concentration of half-maximal effect); conditions: NFkB beta-lactamase reporter cells, FRET ratio 460/530, stimulated with 10 pM TNF alpha; series mostly up to 38.3 µM
# Method in brief: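 Beta-lactamase reporter read-out (460 and 530 nm emission ratio, 405 nm excitation, 2 hrs substrate loading RT) after 5 hr stimulation with 10 pM TNF alpha in compound-treated NFkB-bla ME-180 cells in low-serum medium.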
# [4] = molecular target: Cytochrome P450 2C9 (Homo sapiens) (UniProt P11712); assay: qHTS Assay for Inhibitors and Substrates of Cytochrome P450 2C9 (AID 883); conditions: recombinant CYP2C9, luciferin-H luminescence, 60 min; series mostly up to 57.1 µM; note: nearly all actives have a fitted effect of over 60% in size; note: potency is the fitted concentration of half-maximal effect
# Method in brief: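 Inhibition of CYP2C9 is scored as loss of luminescence, with 57uM sulphaphenazole defining 100% inhibition. Substrate Luciferin-H is used at 100uM, equal to its KM; enzyme at 10nM in 25mM KPO4, 60 min at 37C with NADPH regeneration.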
# [5] = molecular target: Cytochrome P450 2C19 (Homo sapiens) (UniProt P33261); assay: qHTS Assay for Inhibitors and Substrates of Cytochrome P450 2C19 (AID 899); conditions: recombinant CYP2C19, luciferin-H EGE luminescence; series mostly up to 57.1 µM; note: nearly all actives have a fitted effect of over 60% in size; note: potency is the fitted concentration of half-maximal effect
# Method in brief: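 5nM enzyme + 10uM Luciferin-H EGE (=KM), 50mM KPO4; cpd pin-transferred, 10 min 37C; NADPH regen, 60 min 37C; stopped w/ luciferin detection reagent, 20 min; luminescence. Normalized to 57uM ketoconazole (AC100).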
# [6] = molecular target: Cytochrome P450 3A4 (Homo sapiens) (UniProt P08684); assay: qHTS Assay for Inhibitors and Substrates of Cytochrome P450 3A4 (AID 884); conditions: recombinant CYP3A4, Luciferin-PPXE luminescence; series mostly up to 57.1 µM; note: nearly all actives have a fitted effect of over 50% in size
# Method in brief: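 20 nM human CYP3A4 with 25 uM Luciferin-PPXE (at KM) in 200 mM KPO4, preincubated 10 min with compound; NADPH regeneration started a 60 min RT reaction. Luciferin detected by luminescence, normalized to 57 uM ketoconazole as full inhibition.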
# [7] = Confirmation and Secondary Assay for Modulators of Hemoglobin Beta Chain Splicing at IVS2 654 locus (AID 910); conditions: HeLa EGFP-654 splicing reporter, GFP fluorescence, 48 h; series mostly up to 46.1 µM;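 note: HeLa cells stably carrying EGFP split by mutant beta-globin IVS2-654 intron; per-well total GFP intensity by laser scanning cytometry after 2-day treatment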
# Method in brief: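 Readout: per-well total peak green fluorescence (488 nm ex, 500–520 nm em) from objects 5–250 µm, reflecting correct splicing of an EGFP-654 reporter. Compounds were applied for 2 days at 37 °C to overnight-plated HeLa EGFP-654 cells; controls were DMSO and 500 nM IVS2-654 PNA.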
# Cytochrome P450 2D6 (Homo sapiens), sequence (P10635 whole entry, looked up): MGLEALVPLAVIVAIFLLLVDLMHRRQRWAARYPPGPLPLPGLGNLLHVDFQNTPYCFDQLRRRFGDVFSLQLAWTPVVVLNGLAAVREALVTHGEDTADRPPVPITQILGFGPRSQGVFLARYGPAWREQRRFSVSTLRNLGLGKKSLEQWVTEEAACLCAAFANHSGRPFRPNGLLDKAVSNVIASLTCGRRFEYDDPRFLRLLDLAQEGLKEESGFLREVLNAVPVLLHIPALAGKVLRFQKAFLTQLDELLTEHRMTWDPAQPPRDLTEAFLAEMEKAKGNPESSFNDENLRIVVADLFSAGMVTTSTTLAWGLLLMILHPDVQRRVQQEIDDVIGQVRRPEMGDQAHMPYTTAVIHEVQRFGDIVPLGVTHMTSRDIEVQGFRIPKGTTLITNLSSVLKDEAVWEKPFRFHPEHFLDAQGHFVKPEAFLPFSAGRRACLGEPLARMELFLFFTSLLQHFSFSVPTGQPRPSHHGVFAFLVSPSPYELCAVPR
# Cytochrome P450 2C9 (Homo sapiens), sequence (P11712 whole entry, looked up): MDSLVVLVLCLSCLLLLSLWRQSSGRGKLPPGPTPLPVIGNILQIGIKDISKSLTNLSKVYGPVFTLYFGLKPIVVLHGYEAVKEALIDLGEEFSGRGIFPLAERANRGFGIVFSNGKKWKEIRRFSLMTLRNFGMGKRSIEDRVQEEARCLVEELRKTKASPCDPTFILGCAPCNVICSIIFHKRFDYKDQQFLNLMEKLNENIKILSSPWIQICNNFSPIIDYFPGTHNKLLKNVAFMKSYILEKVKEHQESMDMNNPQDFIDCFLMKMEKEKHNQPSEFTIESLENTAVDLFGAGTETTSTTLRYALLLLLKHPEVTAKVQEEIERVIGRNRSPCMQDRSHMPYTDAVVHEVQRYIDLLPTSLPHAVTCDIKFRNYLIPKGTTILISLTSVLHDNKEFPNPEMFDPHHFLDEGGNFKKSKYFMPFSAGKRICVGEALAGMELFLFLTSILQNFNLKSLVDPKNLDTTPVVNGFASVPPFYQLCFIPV
# Cytochrome P450 2C19 (Homo sapiens), sequence (P33261 whole entry, looked up): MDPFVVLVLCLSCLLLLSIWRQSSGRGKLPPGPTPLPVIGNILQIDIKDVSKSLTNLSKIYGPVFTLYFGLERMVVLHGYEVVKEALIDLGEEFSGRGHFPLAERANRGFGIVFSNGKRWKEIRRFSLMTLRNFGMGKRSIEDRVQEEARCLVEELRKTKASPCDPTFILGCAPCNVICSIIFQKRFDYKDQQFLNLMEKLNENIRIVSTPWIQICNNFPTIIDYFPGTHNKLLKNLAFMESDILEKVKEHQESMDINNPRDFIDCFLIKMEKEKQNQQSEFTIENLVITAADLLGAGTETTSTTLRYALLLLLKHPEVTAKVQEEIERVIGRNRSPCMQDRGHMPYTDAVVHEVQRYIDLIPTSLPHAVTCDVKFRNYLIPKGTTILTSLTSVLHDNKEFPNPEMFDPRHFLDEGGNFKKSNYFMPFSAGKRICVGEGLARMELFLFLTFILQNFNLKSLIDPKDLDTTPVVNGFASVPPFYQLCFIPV
# Guanine nucleotide-binding protein G(i) subunit alpha-1 (Homo sapiens), sequence (P63096 whole entry, looked up): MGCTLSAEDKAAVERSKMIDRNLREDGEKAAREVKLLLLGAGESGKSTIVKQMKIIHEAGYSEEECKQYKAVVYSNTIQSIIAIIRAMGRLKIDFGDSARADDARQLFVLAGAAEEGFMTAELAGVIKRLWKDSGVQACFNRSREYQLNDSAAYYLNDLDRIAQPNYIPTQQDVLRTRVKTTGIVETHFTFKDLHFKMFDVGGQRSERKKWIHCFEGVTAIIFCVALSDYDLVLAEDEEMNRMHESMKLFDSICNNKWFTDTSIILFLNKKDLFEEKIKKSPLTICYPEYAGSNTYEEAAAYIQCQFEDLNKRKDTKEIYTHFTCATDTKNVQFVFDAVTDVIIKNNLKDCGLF
# Cytochrome P450 3A4 (Homo sapiens), sequence (P08684 whole entry, looked up): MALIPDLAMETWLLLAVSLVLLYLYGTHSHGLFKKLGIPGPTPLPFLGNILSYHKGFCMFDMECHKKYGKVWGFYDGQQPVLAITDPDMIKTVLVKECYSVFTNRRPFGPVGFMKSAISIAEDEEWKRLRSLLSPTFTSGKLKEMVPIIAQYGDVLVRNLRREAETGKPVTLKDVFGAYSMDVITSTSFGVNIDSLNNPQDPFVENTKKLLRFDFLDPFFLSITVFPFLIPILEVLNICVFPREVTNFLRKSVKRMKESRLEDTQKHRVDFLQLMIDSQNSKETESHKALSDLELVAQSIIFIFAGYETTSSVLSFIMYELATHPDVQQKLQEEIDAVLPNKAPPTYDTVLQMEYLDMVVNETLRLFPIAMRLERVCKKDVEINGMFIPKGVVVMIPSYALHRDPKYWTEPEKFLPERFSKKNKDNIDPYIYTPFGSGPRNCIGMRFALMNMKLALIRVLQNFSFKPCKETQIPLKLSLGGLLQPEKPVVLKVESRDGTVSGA
compound,measurement,setting,value
CN(C)CC/C=C1\c2ccccc2COc2ccccc21,Potency,[1],inactive
same,Potency,[2],3.16 µM (active) and 3.98 µM (active)
C[C@]12CCC(=O)C=C1CC[C@@H]1[C@@H]2C(=O)C[C@@]2(C)[C@H]1CC[C@]2(O)C(=O)CO,Potency,[1],inactive
same,Potency,[3],inactive
COc1cc2c(cc1OC)-c1cc(=Nc3c(C)cc(C)cc3C)n(C)c(=O)n1CC2,Potency,[1],inactive
same,Potency,[4],1.26 µM (active)
same,Potency,[3],5620 nM (active)
c1cnc(N2CCN(Cc3ccc4c(c3)OCO4)CC2)nc1,Potency,[1],inactive
same,Potency,[2],0.199 µM (active)
same,Potency,[5],2 µM (active) and 631 nM (active)
Cc1ccc(=O)n(-c2ccccc2)c1,Potency,[1],inactive
same,Potency,[4],inactive
same,Potency,[2],inactive
same,Potency,[3],inactive
same,Potency,[5],inactive
CC[N+](C)(C)c1cccc(O)c1,Potency,[1],inactive
same,outcome,[6],inactive
same,Potency,[3],inactive
same,outcome,[7],inactive
O=C1NCN(c2ccccc2)C12CCN(CCCC(c1ccc(F)cc1)c1ccc(F)cc1)CC2,Potency,[1],inactive
same,Potency,[2],1.58 µM (active)
CN(C)C(=O)Oc1ccc[n+](C)c1,Potency,[1],inactive
same,outcome,[6],inactive
same,outcome,[7],inactive
CN1CCN(CC(=O)N2c3ccccc3C(=O)Nc3cccnc32)CC1,Potency,[1],inactive
same,outcome,[6],inactive
same,outcome,[7],inactive
Cc1nc2ccccn2c(=O)c1CCN1CCC(C(=O)c2ccc(F)cc2)CC1,Potency,[1],inactive
same,Potency,[4],inactive
same,Potency,[3],inactive
same,Potency,[5],inactive
same,outcome,[7],inactive
CC(C)NNC(=O)c1ccncc1,Potency,[1],inactive
same,outcome,[6],inactive
same,outcome,[7],inactive
CCCOc1ccccc1-c1nc2n[nH]nc2c(=O)[nH]1,Potency,[1],inactive
same,outcome,[6],inactive
same,Potency,[3],inactive
same,outcome,[7],inactive
CC1=NS(=O)(=O)c2cc(Cl)ccc2N1,Potency,[1],inactive
same,Potency,[4],inactive
same,Potency,[2],inactive and 7.94 µM (active)
same,Potency,[5],inactive
same,outcome,[7],inactive
CCO/C([O-])=N/c1c[n+](N2CCOCC2)no1,Potency,[1],inactive
same,Potency,[4],inactive
same,Potency,[2],inactive
same,Potency,[5],inactive
same,outcome,[7],inactive
CC(=O)Oc1cc(C(C)C)c(OCCN(C)C)cc1C,Potency,[1],inactive
same,Potency,[3],inactive
CN(C(=O)CCCOc1ccc2[nH]c(=O)ccc2c1)C1CCCCC1,Potency,[1],inactive
same,Potency,[4],inactive
same,Potency,[2],inactive
same,Potency,[5],inactive
Brc1c(NC2=NCCN2)ccc2nccnc12,Potency,[1],inactive
same,Potency,[4],inactive
same,Potency,[3],inactive
same,Potency,[5],inactive
O=C(O)CN(CCOCCOCCN(CC(=O)O)CC(=O)O)CC(=O)O,Potency,[1],inactive
same,Potency,[3],inactive
CN(C)C(=O)Oc1cccc([N+](C)(C)C)c1,Potency,[1],inactive
same,outcome,[6],inactive
same,Potency,[3],inactive
same,outcome,[7],inactive
CCc1cccc(N(C)C(N)=Nc2cccc3ccccc23)c1,Potency,[1],inactive
same,Potency,[2],0.199 µM (active)
same,Potency,[3],inactive
CCn1cc(C(=O)O)c(=O)c2cc3c(cc21)OCO3,Potency,[1],inactive
same,outcome,[6],inactive
same,outcome,[7],inactive
Cc1ccc(Cl)c(Nc2ccccc2C(=O)O)c1Cl,Potency,[1],inactive
same,Potency,[4],7.94 µM (active) and 1.26 µM (active)
same,outcome,[6],inactive
same,outcome,[7],inactive
C[N+](C)(C)CCOC(N)=O,Potency,[1],inactive
same,outcome,[6],inactive
same,Potency,[5],inactive
same,outcome,[7],inactive
O=C(O)CCCCCCCC(=O)O,Potency,[1],inactive
same,outcome,[6],inactive
same,outcome,[7],inactive
FC(F)(F)c1ccccc1-n1ccnc1,Potency,[1],inactive
same,Potency,[2],6.31 µM (active)
same,outcome,[7],inactive
CC1=C(C)C(=O)C(CCCCC#CCCCC#CCO)=C(C)C1=O,Potency,[1],inactive
same,Potency,[4],5.01 µM (active)
same,Potency,[2],31.6 µM (active)
same,Potency,[5],5.01 µM (active)
CCCCNc1c(C(=O)OCC)c(C)nc2c1cnn2CC,Potency,[1],inactive
same,Potency,[2],inactive and 199 nM (active)
CCCC(C(=O)OCCN(CC)CC)(c1ccccc1)c1ccccc1,Potency,[1],inactive
same,Potency,[2],63.1 nM (active) and 15.8 nM (active)
same,outcome,[7],inactive
NC(N)=NC(=O)Cc1c(Cl)cccc1Cl,Potency,[1],inactive
same,Potency,[4],inactive
same,Potency,[2],0.126 µM (active)
same,Potency,[5],0.251 µM (active)
C#CCN(C)CCCOc1ccc(Cl)cc1Cl,Potency,[1],inactive
same,Potency,[2],2 µM (active) and 398 nM (active)
same,Potency,[5],5.01 µM (active) and 2.51 µM (active)
CC(C)[N+](C)(CCOC(=O)C1c2ccccc2Oc2ccccc21)C(C)C,Potency,[1],inactive
same,Potency,[2],1.26 µM (active)
same,outcome,[7],inactive
CCC(=O)c1ccc2c(c1)N(CCCN(C)C)c1ccccc1S2,Potency,[1],inactive
same,Potency,[2],2 µM (active)
same,Potency,[3],inactive
CCCN(CCC)CCc1cccc2c1CC(=O)N2,Potency,[1],inactive
same,outcome,[6],inactive
same,outcome,[7],inactive
COc1ccc2c(c1OC)C(=O)O[C@@H]2[C@H]1c2c(cc3c(c2OC)OCO3)CCN1C,Potency,[4],0.126 µM (active)
CN(C)CCN(Cc1cccs1)c1ccccn1,Potency,[4],inactive
CCCCCCCC/C=C\CCCCCCCC(=O)NCc1ccc(O)c(OC)c1,Potency,[2],3.16 µM (active)

# — PubChem BioAssay (NCATS)
